Measurements reported in ChEMBL document CHEMBL1157539, “Thousands of chemical starting points for antimalarial lead identification” (Nature, 2010).

Test system: Plasmodium falciparum
Test: GSK_TCMDC: Inhibition of Plasmodium falciparum Dd2 in whole red blood cells, using parasite LDH activity as an index of growth. Test compounds present at 2uM
Format: functional

SMILES | Inhibition [%]
Cn1nc(-c2ccc(CNC3CCc4ccccc43)cc2)c2cnc(NCCCN3CCCC3)nc21 (stereo unspecified) | 22
O=C(NCCCCCN1CCCN(C(=O)Nc2ccc(F)c(C(F)(F)F)c2)CC1)C1CC1c1ccc(Cl)c(Cl)c1 (stereo unspecified) | 1
CCc1cc2c(O)c([N+](=O)[O-])c(=O)oc2cc1OCCCCCOc1cc2oc(=O)c([N+](=O)[O-])c(O)c2cc1CC | 0
CC[C@H](C)CNC(=O)c1cccc(-c2cccc(CNCC3CNCCCO3)c2)n1.O=C(O)C(F)(F)F (stereo partly specified) | 54
COc1ccccc1C1CCN(C2CCC(NC(=O)/C=C/c3ccc4c(c3)OC(F)(F)O4)CC2)CC1 (stereo unspecified) | 31
O=C(O)c1ccc2nc(-c3ccccn3)c(-c3ccccn3)nc2c1 | 18
COc1ccc(-c2ccc(NC(=O)c3cccc(C#N)c3)cc2)cc1CN1CCNCC1.O=C(O)C(F)(F)F | 47
CCc1cc(C(=O)c2cccc(C)c2)c(NC(=O)CN2CCN(C(=O)c3ccco3)CC2)s1 | 85
COc1ccc(OCC(O)CN(Cc2ccccc2OC)C(=O)Nc2ccc(Br)cc2)cc1 (stereo unspecified) | 2
CCCN(Cc1ccc(OCC)cc1)Cc1cc(=O)c2cc(Cl)ccc2[nH]1 | 82
CCN(CC)CCN(Cc1ccc(-c2ccc(C(F)(F)F)cc2)cc1)C(=O)Cn1c(CCc2c(F)cccc2F)nc(=O)c2ccccc21.O=C(O)C(O)C(O)C(=O)O | 61
Cl.O=c1cc(NCCNCc2cccc(-c3ccccc3)c2)[nH]c2ccccc12 | 68
Cc1ccc2nc3c(cc(C(=O)NCCc4ccccc4)c(=N)n3CCCOC(C)C)c(=O)n2c1 | 12
Cc1cc(O)c(CN(C)Cc2ccc(N(C)C)cc2)cc1C(C)C | 98
C=CCOC(=O)N1CCC(CNCc2cccc(-c3ccc(-c4nc5cccc(C)c5[nH]4)s3)c2)C1.O=C(O)C(F)(F)F (stereo unspecified) | 82
CCOC(=O)c1ccc(-c2cnoc2-c2cc(CC)c(OC)cc2O)o1 | 97
CS(=O)(=O)c1cccc(-c2cnc(N)c3cc(-c4ccc5c(c4)OCO5)ccc23)c1.O=CO | 23
Oc1ccc2ccccc2c1C=NNc1nc(=Nc2ccccc2)nc(N2CCOCC2)[nH]1 | 49

SMILES | Inhibition [%]
CCCCCCCNC(=O)NCC1CCCN(CCCCCNC(=O)/C=C/c2ccc(Cl)c(Cl)c2)C1 (stereo unspecified) | 7
C#CCOc1ccc2ccccc2c1CNCCCCCCNCc1c(OCC#C)ccc2ccccc12.CS(=O)(=O)O | 98
O=C(/C=C/c1ccc(Cl)cc1)NCCCCCN1CCC(C(=O)Nc2cccc(Cl)c2)CC1 | 0
COc1ccc2c(=NN=CC=Cc3ccccc3)cc(C)[nH]c2c1 | 56
COc1cc(Nc2nccc(N3CCC(NC(=O)c4cccc(C#N)c4)C3)n2)cc(OC)c1OC (stereo unspecified) | 76
COc1ccc2ncc(F)c(CCN3C[C@H](CNCc4cc(F)c5c(c4)NC(=O)CO5)[C@H](O)C3)c2n1.Cl | 23
O=C(Nc1cccc(C(F)(F)F)c1)Nc1ccc(Cl)c(C(F)(F)F)c1 | 99
c1nc2nc3c(c(Nc4ccc5c(c4)CCC5)n2n1)CCC3 | 70
CCN(CC)CCCNc1nccc(N2CCc3ncnc(Nc4ccc(OCc5cccc(F)c5)c(Cl)c4)c3C2)n1 | 95
CN(C)CCCNCCS(=O)(=O)c1cccc(Nc2ccc(-c3cccc(N(C)C)c3)cn2)c1 | 0
CCCCc1ccc(NC(=O)Nc2cccc(CCNCc3ccccc3)c2)cc1.O=C(O)C(F)(F)F | 13
NC(=O)c1ccsc1NC(=O)CNC(c1ccccc1)c1ccccc1 | 37
O=C(Nc1cccc(CN2CCCN(Cc3ccc(F)cc3)CC2)c1)c1cc2ccccc2s1.O=C(O)C(F)(F)F | 36
Cc1cc(-c2cccc(CNCc3ccc(F)cc3)c2)ccc1S(=O)(=O)NCCN1CCCC1.O=C(O)C(F)(F)F | 64
Cc1cc(C(F)(F)F)n2nc(C(=O)N(Cc3cncn3Cc3ccccc3F)CC3CC3)cc2n1 | 100
CC(=O)O.CCC[C@@H]([C@@H](CC1CCCCC1)C(=O)N[C@H](C(=O)Nc1nccc(N)n1)C(C)(C)C)N(O)C=O | 82
CC1(C)N=C(N)N=C(N)N1c1ccc(Oc2ccccc2)cc1.Cl | 3
COc1ccc2ncc(F)c([C@H](O)CN3CCC(NCc4ccc5c(c4)NC(=O)CS5)CC3)c2c1.Cl | 98
